Laboratory results from publication PMC4336329 (PLoS ONE, 2015).
About 14,000 (4.5%) of roughly 310,000 compounds showed an effect of 50% or more. Effects have a minus sign here. The full list was thinned out, with strong results kept by preference.

Each compound was assayed against human ether-à-go-go-related gene (hERG) potassium channel (human, UniProt Q12809) (assay: primary screen, population patch clamp on CHO cells stably expressing hERG; higher = less effect of the substance).
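Also: peak tail current of the secondary pulse compared with the same well before compound.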

Sequence of human ether-à-go-go-related gene (hERG) potassium channel (Q12809 whole entry, looked up): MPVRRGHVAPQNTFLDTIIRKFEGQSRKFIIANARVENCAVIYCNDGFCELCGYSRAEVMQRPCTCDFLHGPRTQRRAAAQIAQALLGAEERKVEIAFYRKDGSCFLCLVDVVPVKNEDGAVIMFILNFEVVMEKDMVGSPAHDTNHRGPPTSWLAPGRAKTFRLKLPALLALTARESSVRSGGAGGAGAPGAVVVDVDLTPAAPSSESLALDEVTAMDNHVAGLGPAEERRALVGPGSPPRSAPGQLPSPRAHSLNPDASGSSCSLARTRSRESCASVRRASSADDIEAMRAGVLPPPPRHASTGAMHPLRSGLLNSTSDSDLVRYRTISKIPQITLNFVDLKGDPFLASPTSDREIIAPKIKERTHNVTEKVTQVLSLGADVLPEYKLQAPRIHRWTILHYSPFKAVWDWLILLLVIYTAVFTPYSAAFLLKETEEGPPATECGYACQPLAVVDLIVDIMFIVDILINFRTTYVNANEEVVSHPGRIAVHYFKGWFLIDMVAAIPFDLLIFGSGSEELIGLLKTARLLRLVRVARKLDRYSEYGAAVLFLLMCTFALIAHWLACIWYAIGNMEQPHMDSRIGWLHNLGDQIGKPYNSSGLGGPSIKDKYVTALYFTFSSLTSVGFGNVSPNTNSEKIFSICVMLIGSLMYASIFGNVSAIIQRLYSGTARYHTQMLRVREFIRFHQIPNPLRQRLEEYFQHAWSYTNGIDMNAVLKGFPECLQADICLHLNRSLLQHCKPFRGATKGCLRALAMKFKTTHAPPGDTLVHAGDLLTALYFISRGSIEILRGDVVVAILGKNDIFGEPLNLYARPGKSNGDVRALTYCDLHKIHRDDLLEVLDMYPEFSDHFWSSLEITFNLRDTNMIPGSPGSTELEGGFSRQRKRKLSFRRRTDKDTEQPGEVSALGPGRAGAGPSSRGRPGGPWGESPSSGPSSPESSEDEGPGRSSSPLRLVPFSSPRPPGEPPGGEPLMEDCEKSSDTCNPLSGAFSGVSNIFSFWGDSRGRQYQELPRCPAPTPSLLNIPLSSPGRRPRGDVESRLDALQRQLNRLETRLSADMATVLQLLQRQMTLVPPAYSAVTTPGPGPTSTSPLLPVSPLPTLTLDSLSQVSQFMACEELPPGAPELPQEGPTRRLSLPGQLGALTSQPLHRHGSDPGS

| Compound | hERG current change (%, negative = inhibition) at 10uM [%] |
| --- | --- |
| O=C(O)/C=C/c1cnc2ccccc2c1 | 19.1 |
| COc1ccc(-c2noc(COc3ccc(Cl)c(C)c3)n2)cc1 | 2.81 |
| NC(=O)NC1NC(=O)NC1=O (centres unmarked) | 11.9 |
| CC(C)C(=O)NC(=S)/C=C1/N(C)c2ccccc2C1(C)C | -1.42 |
| O=C(CCCC1=NS(=O)(=O)c2ccccc2N1)N1CCN(c2ccccc2)CC1 | -1.79 |
| CC(C(=O)O)N1C(=O)c2cccc3cccc1c23 (centres unmarked) | 1.97 |
| O=C(NCc1ccco1)/C(=C/C=C/c1ccccc1)NC(=O)c1ccco1 | -36.4 |
| C=C(C)CSc1nnc2n(C)c(=O)c3c4c(sc3n12)CCC4 | -21.6 |
| CC(=O)Cc1nsc(NC(=O)c2cccc(F)c2)n1 | 12.5 |
| Cc1ccc(Cn2c(=O)n(Cc3ccco3)c(=O)c3ccccc32)cc1 | 16.3 |
| CC(=O)NCC(=O)N1CCCC(C(=O)c2ccc(Oc3ccccc3)cc2)C1 (centres unmarked) | -23.2 |
| O=C(CNC(=O)c1ccccc1F)OCc1nc2ccccc2s1 | 20.6 |
| CN(C)CCCN(C(=O)c1cc(-c2cccs2)nc2ccccc12)c1nc2c(F)cccc2s1.Cl | -48.8 |
| CCOC(=O)C1(CCc2ccccc2)CCN(C(=O)C(C)n2cncn2)CC1 (centres unmarked) | -14.3 |
| COc1cc2[nH]c(=O)n(Cc3ccc(C(=O)N4CCC(N5CCCCC5)CC4)cc3)c(=O)c2cc1OC | 12.3 |
| COc1ccc(CCNC(=O)C2CCCN(Cc3nc(-c4cccc(Cl)c4)oc3C)C2)cc1OC (centres unmarked) | -84.1 |
| CN1CCN(c2ncnc3c2cnn3C)CC1 | 19.5 |
| CN1CCc2nc(SCCOc3ccccc3)c(C#N)cc2C1 | -66.3 |
| CC(C)(C)C(=O)Nc1ccc(-c2cc3cc(Cl)ccc3o2)cc1 | 8.12 |
| CC(CCc1ccccc1)NC(=O)Cc1ccccc1 (centres unmarked) | 2.65 |
| COC(=O)C1Sc2[nH]c(=O)sc2C2c3ccccc3OC(=O)C12 (centres unmarked) | -22.6 |
| Cc1cccn2c(=O)c3cc(C#N)c(=NC(=O)c4cccs4)n(CCCOC(C)C)c3nc12 | -80.7 |

| Compound | hERG current change (%, negative = inhibition) at 10uM [%] |
| --- | --- |
| CCc1nc(C)ccc1OCC(=O)N(CC)CC.O.O=C(O)C(=O)O | -30.9 |
| CCOC(=O)C1CCN(C(=O)Cc2ccc(-c3ccccc3)cc2)CC1 | -57.7 |
| COc1ccc(C2C3=C(CC(C)(C)CC3=O)Nc3c2c(=O)[nH]c(=O)n3Cc2ccccc2)cc1 (centres unmarked) | 8.57 |
| COc1ccc(N2CCN(C(=O)NC3CC(=O)N(c4ccc(OC)cc4)C3)CC2)cc1 (centres unmarked) | -35.9 |
| O=C(c1cc(COc2ccc3ncccc3c2)on1)N1CCC[C@H]1CO | 4.88 |
| Cn1c(CC(=O)Nc2ccccc2)nnc1SCC(=O)NC1=NCCS1 | 12.7 |
| O=C(COc1coc(CN2CCc3ccccc3C2)cc1=O)Nc1cccc([N+](=O)[O-])c1 | 2.89 |
| Clc1ccc(-n2ncc3c(NCc4cccnc4)ncnc32)cc1Cl | 14.6 |
| CC(Oc1ccc2c(-c3ccccc3)cc(=O)oc2c1)C(=O)N[C@H](Cc1c[nH]c2ccccc12)C(=O)O (some centres unmarked) | 7.48 |
| CCOc1ccc2nc(N3CCCC(C(=O)NCCCN4CCCCC4)C3)sc2c1 (centres unmarked) | -64.8 |
| COc1ccc(Br)cc1-c1nc2c(c(=O)[nH]c(=O)n2Cc2ccccc2)n1C | 5.42 |
| O=C(Nc1ccc(OC(F)F)cc1)c1cc(S(=O)(=O)N2CCCCC2)ccc1N1CCOCC1 | -65.8 |
| O=C(NNc1nc2c(F)cc(F)cc2s1)c1ccccc1 | 8.87 |
| COc1ccc(C(=O)Nc2ccnn2C2CCN(CCC(C)c3ccc(C)o3)CC2)cc1 (centres unmarked) | -67 |
| Cc1cc(Br)ccc1OCCCCNC(C)(C)C.O=C(O)C(=O)O | -53.9 |
| CCCc1cc(=O)oc2cc(C)cc(OCC(=O)NCC(O)c3ccccc3)c12 (centres unmarked) | 13.5 |
| CC(Oc1ccc2ccc(=O)oc2c1)C(=O)NC1CCN(Cc2ccccc2)CC1 (centres unmarked) | -75 |
| CCOc1ccc(-n2c(SCC(N)=O)nnc2-c2ccco2)cc1 | -1.15 |
| CC(Oc1ccc(Br)cc1)C(=O)Nc1nc(-c2ccccn2)cs1 (centres unmarked) | -5.7 |
| CCCCCn1c(N2CCC(Cc3ccccc3)CC2)nc2c1c(=O)[nH]c(=O)n2C | -11 |
| CC(C)N1CCC(N2CCN(CCCc3ccccc3)CC2CCO)CC1 (centres unmarked) | 10.1 |
| Br.N=c1n(CCN2CCCCC2)c2ccccc2n1CC(=O)c1cccc([N+](=O)[O-])c1 | -69 |
